Pol beta inh: blocks human DNA polymerase beta activity; 340,000 tested, 1.3% active; Potency, µM (titrated, usually from 114 µM), inactives show top-dose activity change, negative = inhibition, actives largely listed as inhibitors; P06746; AID 485314; Pol beta primer extension/strand displacement, fluorescence kinetic; note: potency is the fitted concentration of half-maximal effect; % is set by controls: 0 for no effect and ±100 for the full control effect
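Preincubation: enzyme (10 nM) with compound, 15 min, RT. Reaction: substrate added to 50 nM final. Reads: 0 and 10 min. Analysis: normalized, Hill fit.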
PI5P4Ka inh: inhibitors of human PI5P4K alpha | P48426 | PI5P4Kalpha enzyme, ADP-Glo luminescence, 60 min; stronger effect = lower value | AID 652105 | max response, % | 330,000 tested, 1.2% active; active = max response of -50% or lower; inconclusive = between -30% and -50%; inactive = -30% or higher; note: value at the top dose of about 77 µM; % is set by controls: 0 for no effect and ±100 for the full control effect
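Single end-point luminescence (ADP-Glo) quantified ADP from PI5P4Kalpha turnover; ATP 5 microM final, 1 h at RT, 0.1% CHAPS and 0.28 mM EGTA in HEPES pH 7.4.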
POLK inh: inhibitors of human DNA polymerase kappa; 400,000 tested, 0.53% active; Potency, µM (titrated, usually from 107 µM), for inactives: at the top dose activity, negative = inhibition, actives largely listed as inhibitors; purified Pol kappa, fluorescent DNA synthesis assay, 10 min; note: potency is the fitted concentration of half-maximal effect; % is set by controls: 0 for no effect and ±100 for the full control effect
Target sequence (Q9UBT6 whole entry, looked up): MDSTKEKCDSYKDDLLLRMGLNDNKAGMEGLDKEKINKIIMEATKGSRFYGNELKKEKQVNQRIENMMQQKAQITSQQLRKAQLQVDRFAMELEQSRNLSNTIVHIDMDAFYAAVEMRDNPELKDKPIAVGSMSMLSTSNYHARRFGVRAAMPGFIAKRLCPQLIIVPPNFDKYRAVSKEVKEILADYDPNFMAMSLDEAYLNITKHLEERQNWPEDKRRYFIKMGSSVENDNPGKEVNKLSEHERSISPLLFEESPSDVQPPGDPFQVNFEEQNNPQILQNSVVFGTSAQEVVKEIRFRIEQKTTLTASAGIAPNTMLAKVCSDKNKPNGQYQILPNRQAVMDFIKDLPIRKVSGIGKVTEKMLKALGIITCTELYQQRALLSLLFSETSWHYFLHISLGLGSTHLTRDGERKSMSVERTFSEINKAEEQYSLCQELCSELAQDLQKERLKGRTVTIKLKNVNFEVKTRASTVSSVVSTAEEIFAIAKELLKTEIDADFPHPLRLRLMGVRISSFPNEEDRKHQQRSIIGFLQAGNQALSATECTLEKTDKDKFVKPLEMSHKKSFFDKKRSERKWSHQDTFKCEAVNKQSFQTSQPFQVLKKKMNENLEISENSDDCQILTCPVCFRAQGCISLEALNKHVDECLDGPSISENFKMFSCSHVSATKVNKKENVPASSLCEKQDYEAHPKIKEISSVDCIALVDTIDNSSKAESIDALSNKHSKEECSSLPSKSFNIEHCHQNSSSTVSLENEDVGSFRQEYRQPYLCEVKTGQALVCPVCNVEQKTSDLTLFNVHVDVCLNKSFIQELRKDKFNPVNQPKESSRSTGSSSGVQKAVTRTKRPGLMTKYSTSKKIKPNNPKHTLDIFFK
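Enzyme at 10 nM met test compounds for 15 min at room temperature. Substrate addition (50 nM final) began the reaction, which was monitored by fluorescence at 0 and 10 min.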
Pol iota inh: DNA polymerase iota (human) inhibition; Q9UNA4; Pol iota fluorescent replication assay, 10 min; Potency, µM (doses to about 115 µM), for the others: at the highest dose activity, negative = inhibition, usual class: inhibitors; 390,000 tested, 1% active; AID 588590; note: potency is the fitted concentration of half-maximal effect
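Fluorescent replication assay read twice, at 0 min and 10 min after adding 50 nM (final) substrate. Enzyme (10 nM) and compounds were first incubated 15 min at room temperature; enzyme-free buffer wells were negative controls.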
FEN1 inhibitor: blocks human flap endonuclease 1; P39748; Recombinant FEN1 flap cleavage, fluorescence, 15 min; Potency, µM (series often up to 114 µM), for the others: at the highest dose activity change, negative = inhibition, usual class: inhibitors; 390,000 tested, 0.35% active; AID 588795; note: potency is the fitted concentration of half-maximal effect; % is set by controls: 0 for no effect and ±100 for the full control effect; nearly all actives have a fitted effect of over 65% in size
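Compounds are tested as a concentration series against 10 nM FEN1; after a 15 min room-temperature preincubation, 50 nM substrate starts cleavage, with plate reads at 0 and 15 min. Normalized responses are fitted by a Hill equation.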
Pol eta inh: DNA polymerase eta (human) inhibition. recombinant Pol eta, fluorescent DNA replication assay. Potency, µM (titrated, usually from 114 µM), for inactives: at the top dose activity change, negative = inhibition, usual class: inhibitors. Q9Y253. 390,000 tested, 1.2% active; note: potency is the fitted concentration of half-maximal effect; % is set by controls: 0 for no effect and ±100 for the full control effect
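Pol eta at 10 nM preincubated with compounds 15 min at room temperature; reaction started with fluorescent substrate (50 nM final) and read kinetically at 0 and 10 min.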
Active calls of the source: *; ? = inconclusive; / = not tested or not shown; ! = not active in a repeat; [ ] = another dose, or the depositor's remark. Compounds with a hit are over-represented: about 2.8% of the library has one in this group of screens. Unless noted, calls come from the whole dose curve; as a rule, active = well fitted curve in the direction sought with a large enough effect; inconclusive = small, poorly fitted or top-dose-only effect, or another doubt; inactive = no such curve, though single readings can be large; an effect the other way counts as inactive or inconclusive.

SMILES	Pol beta inh	PI5P4Ka inh	POLK inh	Pol iota inh	FEN1 inhibitor	Pol eta inh
CN(C)c1ccc(N=Nc2ccc(S(N)(=O)=O)cc2)cc1	?	-15.8	-36.0%	20µM*	-6.4%	?
COC(C(=O)C(O)C(C)O)C1Cc2cc3cc(OC4CC(OC5CC(O)C(O)C(C)O5)C(O)C(C)O4)c(C)c(O)c3c(O)c2C(=O)C1OC1CC(OC2CC(OC3CC(O)C(OC)C(C)O3)C(O)C(C)O2)C(O)C(C)O1 (centres undefined)	/	-5.9	79.4µM*	22.4µM*	?	11.2µM*
Cc1ccc(NC(=O)CCNS(=O)(=O)c2ccc3[nH]c(=O)oc3c2)c(C)c1	?	0.9	-21.4%	-19.7%	-5.1%	-6.8%
O=C(c1ccccc1)c1cc(Cl)ccc1N1C(=O)C=CC1=O	-14.8%	-65.6*	-5.8%	18.7%	-24.1%	-6.5%
COc1cc(OC)c(C2CC(=O)N3CN(c4ccccc4C)CSC3=C2C#N)cc1OC (centres undefined)	-3.6%	/	/	/	/	/
COc1cc(/C=N/NC(=O)c2ccc(NS(=O)(=O)c3cccs3)cc2)cc(OC)c1O	/	-59.8*	-8.2%	-26.6%	?	-28.0%
COc1ccc2[nH]c3c(c2c1)CCNC3(C)CCc1ccc(Cl)nc1 (centres undefined)	-1.1%	-0.2	-1.9%	-28.4%	12.3%	-12.6%
O=[N+]([O-])c1ccc(-c2c[nH]c(=S)[nH]2)cc1	?	-77.5*	?	?	-4.8%	39.8µM*
COc1ccc2nc(N3C(=O)C(O)=C(C(=O)c4ccco4)C3c3ccc(OC)c(OC)c3)sc2c1 (centres undefined)	/	-22.9	/	/	/	-20.9%
CC(NC(=O)/C(C#N)=C/c1ccc(Cl)c([N+](=O)[O-])c1)c1ccccc1 (centres undefined)	-1.1%	-16.8	-12.1%	-8.1%	-20.2%	-20.2%
COc1ccc(/C=N/N2C(=O)CSC2=S)cc1Br	/	-78.4*	-15.8%	?	-29.9%	?
CCC(=O)N1CCc2cc(S(=O)(=O)NC(C(=O)NCc3ccc(OC)cc3)C(C)C)ccc21 (centres undefined)	15.0%	/	-6.4%	-2.5%	-8.2%	-9.3%
N#Cc1c(NC(=O)CCC(=O)O)sc2c1CCCCC2	-10.3%	-73.6*	-12.6%	?	0.2%	?
Cc1ccc(-c2n[nH]c(=S)n2/N=C/C=C/c2ccccc2[N+](=O)[O-])cc1	31.6µM*	-16.7	-11.7%	?	?	?
CCOc1ccc(NC(=O)CSc2nc(NS(=O)(=O)c3ccc(C)cc3)cc(=O)[nH]2)cc1	3.3%	-8.3	39.8µM*	22.4µM*	-8.3%	-17.8%
N=C1S/C(=C\c2ccco2)C(=O)N1c1ccc2c(c1)OCO2	20µM*	?	?	325.3%	-14.2%	35.5µM*
Cn1nc(-c2ccc(OCC(=O)Nc3cccc(C(F)(F)F)c3)cc2)c2ccccc2c1=O	?	/	-6.2%	11.6%	-7.5%	79.4µM*
COc1ccccc1/C=C/C=N/n1c(-c2cc(-c3ccccc3)n[nH]2)n[nH]c1=S	?	-51.9*	0.9%	25.3%	1.9%	-16.9%
FC(F)(F)c1ccc(Cl)c(Nc2nnc(-c3ccncc3)s2)c1	/	-0.7	/	/	/	/
CCOc1ccc(NC(=O)Cn2c(=O)n(CCc3ccccc3)c(=O)c3c4c(sc32)CN(C(C)=O)CC4)cc1	8.0%	/	10.8%	36.5%	4.6%	-12.8%
O=C(Nc1ccc(-n2nncc2-c2ccco2)cc1)c1cc2ccccc2oc1=O	28.2µM*	/	5.62µM*	11.2µM*	-22.3%	89.1µM*
CN(C)c1ccc(/C=C/c2c[n+](C)cc3ccccc23)cc1	/	/	-19.4%	-12.4%	?	/
O=C(Nc1cccc(N=Cc2cc(Cl)cc(Br)c2O)c1)c1ccco1	7.1%	-54.7*	-23.7%	22.1%	-17.4%	?
COc1ccc2[nH]c3c(=O)n(Cc4ccc(C(=O)N5CCCCCC5)cc4)c(=S)[nH]c3c2c1	37.0%	1.5	-13.0%	-26.9%	-6.6%	-4.7%
CS(=O)(=O)c1ccc(C(=O)OCC(=O)NC(=O)NC2CCCCC2)cc1[N+](=O)[O-]	/	/	4.3%	-19.9%	-2.9%	/
SMILES	Pol beta inh	PI5P4Ka inh	POLK inh	Pol iota inh	FEN1 inhibitor	Pol eta inh
O=c1c2c3c(sc2n(Cc2ccc(F)cc2Cl)c(=O)n1-c1ccc(Cl)cc1)CCC3	34.3%	/	9.8%	13.8%	4.1%	-2.0%
CCOc1ccc(OCC)c(NC(=O)C2CCCN(S(=O)(=O)c3cc(Br)cc4c3N(C(=O)CC)CC4)C2)c1 (centres undefined)	-0.3%	/	-24.1%	89.1µM*	-7.1%	-4.2%
CC12CCC(=O)N1C(C(=O)NCc1ccc(Cl)cc1Cl)CS2 (centres undefined)	/	-1.0	-3.9%	6.3%	-1.5%	-22.3%
O=C(Cc1cc(=O)[nH][nH]1)N/N=C/C(Cl)=C/c1ccccc1	50.1µM*	?	-29.8%	3.16µM*!	2.1%	?
Cc1nc(C)c(-c2csc(Nc3ccc(O)c(C(=O)O)c3)n2)s1	-23.5%	-74.5*	-5.6%	72.0%	1.5%	?
COc1ccccc1Cc1nc2ccccc2nc1SCC(=O)NCc1ccccc1Cl	13.5%	/	-1.0%[60.1 µM]	-21.1%	14.5%	-19.1%
O=C(Nc1ccc2c(c1)OCO2)c1cc2nc(C3CC3)cc(C(F)(F)F)n2n1	39.8µM*	/	-18.1%	?	8.0%	?
C=CCOC(=O)C1=C(C)NC(SCC(=O)OCC)=C(C#N)C1c1ccc(O)c(OC)c1 (centres undefined)	?	-53.7*	-14.1%	8.4%	-1.7%	?
COc1ccc2[nH]c3c(=O)n(Cc4ccc(C(=O)N5CCC(C(N)=O)CC5)cc4)c(=S)[nH]c3c2c1	2.2%	-59.2*	-11.3%	7.5%	-15.7%	-27.1%
CCN(CC)CCOC(=O)c1cccnc1	/	/	10.2%[19.4 µM]	/	/	/
C/C(=N\NC(=O)C1CC1)c1cccc(NC(=O)c2cccc(Cl)c2)c1	3.9%	/	/	/	/	/
O=C(Nc1ccccc1)N1CCCC2CCCCC21 (centres undefined)	-1.3%	-4.0	-16.5%	5.9%	-10.6%	-15.4%
COc1ccc(OC(C)C(=O)NCc2nc(-c3ccc(Cl)cc3)no2)cc1 (centres undefined)	-0.9%	/	?	?	-4.5%	-11.4%
O=S(=O)(NCc1ccco1)c1ccccc1Br	?	0.7	-22.8%	89.1µM*!	-6.6%	-11.0%
Cc1ccc(NC(=O)c2ccc(F)c(S(=O)(=O)N3CCc4ccccc4C3)c2)cc1F	?	/	-7.3%[60.1 µM]	15.0%	10.9%	-23.1%
O=c1cc(CN2CCN(c3ccc(O)cc3)CC2)nc2scc(-c3ccccc3)n12	11.2µM*	?	-19.5%	?	7.1%	-17.6%
COc1ccc(S(=O)(=O)/N=C2/NC(=O)/C(=C\c3cc(OC)c(OC)cc3[N+](=O)[O-])S2)cc1	3.8%	/	-6.0%	-11.5%	6.3%	-20.3%
CC1=CSC2=NC(=O)/C(=C\c3cccn3-c3ccccc3)C(=N)N12	-18.4%	?	-5.0%	?	0.3%	-11.9%
Cc1cccc(-c2nnc(SCc3cc(=O)c4cccc(Cl)c4[nH]3)n2C)c1	1.1%	/	-11.0%[60.1 µM]	9.6%	15.5%	-9.6%
CC(/C=C1\SC(=S)N(NC(=O)c2ccc(C)cc2)C1=O)=C\c1ccccc1	2.2%	0.5	-21.9%	-1.7%	-5.9%	4.3%
CCOc1ccc(/C=N/NC(=O)c2cc(-c3ccco3)nc3ccccc23)cc1	14.5%	?	-4.5%	?	12.9%	-7.4%

Screening data as filed in PubChem BioAssay.
